Several values for one entry are separate records, joined by “and”; a condition that tells them apart may be missing. Identical values can stand only once. A structure can be active in one record and inactive in another. Activity calls are given as the source filed them. The calls were made as follows: active = hit-call score of the fitted dose curve at least 0.9, where 1 is the maximum; inactive = score below 0.9.
What was measured:
[1] = read-out: Tissue plasminogen activator (tPA), PLAT (gene 5327); assay: BSK_BE3C_tPA: BioMAP Diversity Plus: BE3C Assay for Tissue plasminogen activator (tPA) Biomarker Activity (AID 2283041); conditions: primary human bronchial epithelial cells; actives raise or lower the signal;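 as to outcome: tPA level quantified by ELISA one day after compound addition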
Outline: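 Human primary bronchial epithelial cells were dosed with chemical and tPA biomarker levels measured by ELISA 24 hours later. Activity was fitted bidirectionally against DMSO as negative control and baseline.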

[2] = read-out: Interleukin-8 (IL8), CXCL8 (gene 3576); assay: BSK_CASM3C_IL8: BioMAP Diversity Plus: CASM3C Assay for Interleukin-8 (IL8) Biomarker Activity (AID 2283042); conditions: primary human coronary artery smooth muscle cells; actives raise or lower the signal;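 also: IL-8 protein level quantified by ELISA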
[3] = read-out: Human Leukocyte Antigen - DR isotype (HLADR), HLA-DRA (gene 3122); assay: BSK_CASM3C_HLADR: BioMAP Diversity Plus: CASM3C Assay for Human Leukocyte Antigen - DR isotype (HLADR) Biomarker Activity (AID 2283043); conditions: primary human coronary artery smooth muscle cells; actives raise or lower the signal;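 also: cell-surface HLA-DR protein level quantified by ELISA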
[4] = read-out: Macrophage colony-stimulating factor (MCSF), CSF1 (gene 1435); assay: BSK_CASM3C_MCSF: BioMAP Diversity Plus: CASM3C Assay for Macrophage colony-stimulating factor (MCSF) Biomarker Activity (AID 2283044); conditions: primary human coronary artery smooth muscle cells; actives raise or lower the signal;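 also: M-CSF protein amount quantified by ELISA after 24 h exposure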
[5] = read-out: Low-density lipoprotein receptor (LDLR), LDLR (gene 3949); assay: BSK_CASM3C_LDLR: BioMAP Diversity Plus: CASM3C Assay for Low-density lipoprotein receptor (LDLR) Biomarker Activity (AID 2283045); conditions: primary human coronary artery smooth muscle cells; actives raise or lower the signal;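 also: LDLR protein level on the cell surface quantified by ELISA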
[6] = read-out: Monocyte Chemoattractant Protein-1 (MCP1), CCL2 (gene 6347); assay: BSK_CASM3C_MCP1: BioMAP Diversity Plus: CASM3C Assay for Monocyte Chemoattractant Protein-1 (MCP1) Biomarker Activity (AID 2283046); conditions: primary human coronary artery smooth muscle cells; actives raise or lower the signal;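 also: MCP-1 level quantified by ELISA 24 h after dosing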
[7] = BSK_CASM3C_Proliferation: Cell Proliferation Assessment in the BioMAP Diversity Plus: CASM3C Assay (AID 2283047); conditions: primary human coronary artery smooth muscle cells;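 also: sulforhodamine B total protein stain as relative cell number at 560 nm; sub-confluent cells exposed 48 h before staining; fitted both ways against DMSO so gain or loss of cell number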
[8] = read-out: Monokine induced gamma interferon (MIG), CXCL9 (gene 4283); assay: BSK_CASM3C_MIG: BioMAP Diversity Plus: CASM3C Assay for Monokine induced gamma interferon (MIG) Biomarker Activity (AID 2283048); conditions: primary human coronary artery smooth muscle cells; actives raise or lower the signal;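 also: MIG protein level measured by ELISA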
[9] = read-out: serum amyloid A (SAA), SAA1 (gene 6288); assay: BSK_CASM3C_SAA: BioMAP Diversity Plus: CASM3C Assay for serum amyloid A (SAA) Biomarker Activity (AID 2283049); conditions: primary human coronary artery smooth muscle cells; actives raise or lower the signal;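 also: SAA protein level quantified by ELISA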
[10] = BSK_CASM3C_SRB: Viability Assessment in the BioMAP Diversity Plus: CASM3C Assay (AID 2283050); conditions: primary human coronary artery smooth muscle cells;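 also: total protein by SRB staining as cytotoxicity measure in parallel cultures; cells exposed to compound for 24 h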

| Compound | AC50 [1] | AC50 [2] | outcome [2] | AC50 [3] | AC50 [4] | outcome [4] | outcome [5] | AC50 [6] | AC50 [7] | AC50 [8] | AC50 [9] | AC50 [10] | outcome [1] | outcome [3] | outcome [6] | outcome [7] | outcome [8] | outcome [9] | outcome [10] | AC50 [5] |
| --- | --- | --- | --- | --- | --- | --- | --- | --- | --- | --- | --- | --- | --- | --- | --- | --- | --- | --- | --- | --- |
| CC1(C)CCC[C@]2(C)[C@H]3CCO[C@]3(C)CC[C@@H]12 | 23 µM (active) and 20 µM (active) | 33 µM (active) | inactive | 34.9 µM (active) and 32.9 µM (active) | 20 µM (active) | inactive | inactive | 33.4 µM (active) and 33.3 µM (active) | 36.3 µM (active) and 36.8 µM (active) | 30.4 µM (active) and 31.2 µM (active) | 34.2 µM (active) and 31.3 µM (active) | 34.5 µM (active) and 35.3 µM (active) |  |  |  |  |  |  |  |  |
| IC(I)I |  |  | inactive |  |  | inactive | inactive |  |  |  |  |  | inactive | inactive | inactive | inactive | inactive | inactive | inactive |  |
| CN(c1nccc(=O)[nH]1)C1CCN(c2nc3ccccc3n2Cc2ccc(F)cc2)CC1 |  |  | inactive |  |  | inactive | inactive |  |  |  |  |  | inactive | inactive | inactive | inactive | inactive | inactive | inactive |  |
| C=CC(C)(O)CCC=C(C)C (stereo unspecified) |  |  | inactive |  |  | inactive | inactive |  | 4.81 µM (active) |  |  |  | inactive | inactive | inactive | inactive | inactive | inactive | inactive |  |
| C=C(C)C(=O)OCCOCCOCCOC(=O)C(=C)C |  |  | inactive | 0.0969 µM (active) | 0.016 µM (active) |  | inactive |  |  |  |  |  | inactive |  | inactive | inactive | inactive | inactive | inactive |  |
| CS(=O)(=O)c1ccc(C2=C(c3ccccc3)C(=O)OC2)cc1 |  |  | inactive |  |  | inactive | inactive |  |  |  |  |  | inactive | inactive | inactive | inactive | inactive | inactive | inactive |  |
| Clc1cc(Cl)c(-c2c(Cl)c(Cl)cc(Cl)c2Cl)cc1Cl |  |  | inactive |  |  | inactive | inactive |  | 0.023 µM (active) |  |  |  | inactive | inactive | inactive |  | inactive | inactive | inactive |  |
| COc1cc(Cl)c(OC)cc1N |  |  | inactive |  |  | inactive | inactive |  |  |  |  |  | inactive | inactive | inactive | inactive | inactive | inactive | inactive |  |
| c1ccc2cc(Nc3ccc(Nc4ccc5ccccc5c4)cc3)ccc2c1 |  |  | inactive |  |  | inactive | inactive |  |  |  |  |  | inactive | inactive | inactive | inactive | inactive | inactive | inactive |  |
| O=C1c2ccccc2C(=O)c2c(O)ccc(O)c21 |  |  | inactive | 4.94 µM (active) |  | inactive | inactive |  | 15 µM (active) |  |  |  | inactive |  | inactive |  | inactive | inactive | inactive |  |
| CCCCCC(C=O)=Cc1ccccc1 |  |  | inactive | 31 µM (active) | 31.9 µM (active) |  | inactive | 27.5 µM (active) | 30.1 µM (active) |  |  | 33.5 µM (active) | inactive |  |  |  | inactive | inactive |  |  |
| C=C(C)C(=O)OCCOCCOCCOCCOC(=O)C(=C)C |  |  | inactive | 1.44 µM (active) |  | inactive | inactive |  |  |  |  |  | inactive |  | inactive | inactive | inactive | inactive | inactive |  |
| C=C(C)[C@H]1CC=C(C)C(=O)C1 |  |  | inactive |  |  | inactive | inactive |  |  |  |  |  | inactive | inactive | inactive | inactive | inactive | inactive | inactive |  |
| COc1ccc(OC)c(N=Nc2c(O)ccc3ccccc23)c1 |  |  | inactive |  | 0.0186 µM (active) |  |  |  | 33.6 µM (active) |  |  | 20 µM (active) | inactive | inactive | inactive |  | inactive | inactive |  | 0.119 µM (active) |
| CCOC(=O)C(C#N)=C(c1ccccc1)c1ccccc1 |  |  | inactive |  |  | inactive | inactive |  | 12.8 µM (active) and 3.97 µM (active) |  |  |  | inactive | inactive | inactive |  | inactive | inactive | inactive |  |
| CC(C=O)Cc1ccc(C(C)(C)C)cc1 (stereo unspecified) | 24.8 µM (active) |  | inactive | 28.8 µM (active) | 27.5 µM (active) |  | inactive | 30.6 µM (active) | 32.3 µM (active) | 30.7 µM (active) |  | 31.3 µM (active) |  |  |  |  |  | inactive |  |  |
| O=CN1CCOCC1 |  |  | inactive |  |  | inactive | inactive |  |  |  |  |  | inactive | inactive | inactive | inactive | inactive | inactive | inactive |  |
| C[C@@H]1CCN(C(=O)[C@H](CCCN=C(N)N)NS(=O)(=O)c2cccc3c2NC[C@H](C)C3)[C@@H](C(=O)O)C1 |  |  | inactive |  |  | inactive | inactive |  |  |  |  |  | inactive | inactive | inactive | inactive | inactive | inactive | inactive |  |
| CC(CN=Cc1ccccc1O)N=Cc1ccccc1O (stereo unspecified) | 8.3 µM (active) |  | inactive |  |  | inactive | inactive |  | 1.64 µM (active) |  |  |  | inactive | inactive | inactive | inactive | inactive | inactive | inactive | 20 µM (active) |
| CC1(C)C2=CCCC(C)(C)[C@]23CC[C@H]1C3 | 31.5 µM (active) |  | inactive | 20 µM (active) | 32.7 µM (active) |  |  | 31.3 µM (active) | 30.7 µM (active) |  | 20 µM (active) | 31.1 µM (active) |  |  |  |  | inactive |  |  | 34.6 µM (active) |
| CC(C)(N=C=O)c1cccc(C(C)(C)N=C=O)c1 |  |  | inactive |  |  | inactive | inactive |  |  |  |  |  | inactive | inactive | inactive | inactive | inactive | inactive | inactive |  |
| CCCCOC(=O)CCCCCCCC(=O)OCCCC |  |  | inactive |  |  | inactive | inactive |  |  |  |  |  | inactive | inactive | inactive | inactive | inactive | inactive | inactive |  |
| c1ccc(CCc2ccccc2)cc1 | 30.6 µM (active) |  | inactive | 29 µM (active) | 29.5 µM (active) |  |  | 33.1 µM (active) |  |  | 26.4 µM (active) | 29.1 µM (active) |  |  |  | inactive | inactive |  |  | 30.6 µM (active) |

Source: PubChem BioAssay (EPA / NIEHS)
